Assay results: PubChem BioAssay (NCATS)
Values without a mark were called inactive. How the calls were made is not given here.

Test system: HIV-1 nucleocapsid protein NCp7 (binding to TG oligonucleotide)
Test: HIV Nucleocapsid (AID 346);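 further: potency is for inhibitors that block NC binding and lower polarization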
Conditions: HIV-1 NC / fluorescein-TGTGTGTG probe, fluorescence polarization
In short: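 HIV-1 NC (100 nM) binding to fluorescein-labelled ssDNA TG4xF (10 nM) in Hepes pH 7.5, 250mM NaCl, 1uM ZnCl2, TCEP and 2-mercaptoethanol; compounds pin-transferred, 1 hr room temperature, fluorescence polarization read on CCD imager.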
Potency means the concentration at half of the fitted maximal effect.

Structure (SMILES)	Potency
COCCn1c(=O)c(-c2ccc(Cl)cc2)nc2cnc(Nc3ccccc3)nc21	> 20 µM
COc1cccc(Cn2c(=O)c(-c3ccccc3)nc3cnc(N(C)C)nc32)c1	> 20 µM
COC(=O)N1CCC2(CC1)CCN(c1ccncc1)CC2	> 20 µM
Cn1c(=O)c(-c2cc(F)cc(F)c2)nc2cnc(Oc3cccc(Cl)c3)nc21	> 20 µM
COc1ccc2[nH]cc(CCNc3ncncc3-c3ccccc3OC)c2c1	> 20 µM
c1nc(NCCN2CCOCC2)c2cc(-c3ccoc3)ccc2n1	> 20 µM
Cc1nc2cnc(OCc3ccccc3)nc2n(CCc2ccccc2)c1=O	> 20 µM
COc1ccc(-c2nc3cnc(N4CCN(C)CC4)nc3n(-c3ccc(OC)cc3)c2=O)cc1	> 20 µM
CC(C)NC(=O)N1CCCC2(CCN(C(=O)c3ccncc3)CC2)C1	> 20 µM
COCC(=O)N1CCC2(CC1)CCN(C(=O)NC(C)C)CC2	> 20 µM
Clc1ccccc1-c1cc(NCc2cccnc2)ncn1	> 20 µM
COC(=O)N1CCC2(CCCN(C(=O)Nc3cccc(F)c3)C2)CC1	> 20 µM
Cc1nc2cncnc2n(Cc2ccccc2Cl)c1=O	> 20 µM
Cn1c(=O)c(-c2cccc(C#N)c2)nc2cnc(Oc3ccccc3)nc21	> 20 µM
COc1ccc(-n2c(=O)c(-c3ccc(Cl)cc3)nc3cnc(N4CCNCC4)nc32)cc1	> 20 µM
COc1ncc2nc(-c3cn(C)c4ccccc34)c(=O)n(C)c2n1	> 20 µM
O=C(c1cccc(F)c1)N1CCC2(CC1)CN(c1ncccn1)C2	> 20 µM
N#CCCn1c(=O)c(-c2ccccc2)nc2cnc(OCc3ccccc3)nc21	> 20 µM
COc1cccc(Cn2c(=O)c(CCc3ccccc3)nc3cnc(N4CCN(C)CC4)nc32)c1	> 4 µM
CN1CCN(c2nc(-c3cccc(C#N)c3)nc3ccccc23)CC1	> 20 µM

Structure (SMILES)	Potency
COc1ccc(-n2c(=O)c(-c3cc(F)cc(F)c3)nc3cncnc32)cc1	> 20 µM
COCCNc1nc(-c2ccc(C(=O)N(C)C)cc2)nc2ccccc12	> 20 µM
CC(C)CN1CCC2(CC1)CCN(C(=O)c1cnccn1)CC2	> 20 µM
CS(=O)(=O)Nc1cccc(-c2nc(Nc3ccc(F)cc3)c3ccccc3n2)c1	> 20 µM
CCNc1ncc2nc(-c3ccc(OC)cc3)c(=O)n(C)c2n1	> 20 µM
CS(=O)(=O)N1CCC2(CC1)CN(Cc1cc(C(F)(F)F)cc(C(F)(F)F)c1)C2	> 20 µM
Cc1ccccc1-c1cncnc1Nc1ccc(F)cc1	> 20 µM
COc1ccc2[nH]cc(CCNc3ccnc(-c4cccc(C#N)c4)n3)c2c1	> 20 µM
Cc1nc2cnc(Oc3cccc(Cl)c3)nc2n(C[C@H]2CCCO2)c1=O	> 20 µM
COc1ccc2[nH]cc(CCNc3ncncc3-c3ccc(C(=O)N(C)C)cc3)c2c1	> 20 µM
CN(C)Cc1ccccc1-c1ccc2ncnc(N(C)Cc3ccco3)c2c1	> 20 µM
CC(=O)NCCNc1nc(-c2ccc3c(c2)OCO3)nc2ccccc12	> 20 µM
COCCNc1cc(-c2ccccc2CN(C)C)ncn1	> 20 µM
CN(C)C(=O)c1ccc(-c2cncnc2-n2ccnc2)cc1	> 20 µM
O=c1c(CCc2ccccc2)nc2cnc(Oc3ccccc3)nc2n1C[C@H]1CCCO1	> 20 µM
COc1ccc(C(=O)N2CCC[C@@]3(CCN(Cc4nccs4)C3)C2)cc1	> 20 µM
CC(=O)NCCNc1ncnc2ccc(-c3ccc(C(=O)N(C)C)cc3)cc12	> 20 µM
COc1ccccc1-c1cncnc1N1CCN(C)CC1	> 20 µM
COc1ccc2[nH]cc(CCNc3ncncc3-c3ccccc3C)c2c1	> 20 µM
CC(=O)N1CCC2(CCCN(c3cccc(-c4ccccc4)c3)C2)CC1	> 20 µM
